Here are results for 21 molecules from PubChem BioAssay (NCI).

A short description of test [1]: NCI Yeast Anticancer Drug Screen. Data for the rad50 strain (AID 155).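 Further: 0% = growth of vehicle-only cultures of the same strain.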 Particulars: S. cerevisiae rad50 strain growth inhibition; at 50.0 µM; stronger effect = higher value. In a few lines:
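Vehicle-treated cultures provide the reference for the growth inhibition reported for compound-exposed, repair-deficient yeast.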

The nature of test [2]: NCI Yeast Anticancer Drug Screen. Data for the mec2-1 strain (AID 157). Particulars: S. cerevisiae mec2-1 strain, at 50.0 µM, stronger effect = higher value. The method in brief: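 Yeast mec2-1 mutant treated with compound. Readout: growth inhibition vs vehicle controls.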
Test [3] in a line: NCI Yeast Anticancer Drug Screen. Data for the sgs1 mgt1 strain (AID 161).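 Further: 0% = growth of cultures given vehicle only.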 Particulars: S. cerevisiae sgs1 mgt1 strain, at 50.0 µM, stronger effect = higher value. In a few lines:
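Mutant yeast exposed to compound; growth scored against vehicle-only wells.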

Test [4] is described as follows: NCI Yeast Anticancer Drug Screen. Data for the cln2 rad14 strain (AID 165).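 Further: 0% = growth equal to vehicle treated cultures.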 Particulars: S. cerevisiae cln2 rad14 strain, at 50.0 µM, stronger effect = higher value. The method in brief: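 cln2 rad14 yeast strain; compound exposure; growth inhibition read vs vehicle controls.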
A short description of test [5]: NCI Yeast Anticancer Drug Screen. Data for the bub3 strain (AID 167). Particulars: S. cerevisiae bub3 mutant strain, at 50.0 µM, stronger effect = higher value. In a few lines:
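Mutant yeast screening strain plus compound; vehicle-treated cultures serve as the 0% inhibition reference.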

Test [6] is described as follows: NCI Yeast Anticancer Drug Screen. Data for the mlh1 rad18 strain (AID 175). Particulars: S. cerevisiae mlh1 rad18 strain growth inhibition; at 50.0 µM; stronger effect = higher value. The method in brief: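 Yeast w/ defined DNA-repair lesions; compound exposure; growth vs vehicle controls → % inhibition.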

Molecules are shown by their SMILES. This is part of a sample that, as a whole, favours compounds with a hit. Of some 79,000 tested, about 15% had one in any assay. Unmarked numbers belong to inactive results. Calls of active or inactive are those of the source. No stated cut-off is given here; in the data, active means growth inhibition above about 70%; inactive means the rest.

On to `S=c1[nH]nc(COc2cccc3cccnc23)n1-c1ccccc1`, for which the growth inhibition in test [1] is 12.5%; in test [2] it was 2.55%; in test [3] it was 2.05%; in test [4] it was 25.9%; in test [5] it was 13.4%; in test [6], 12.4%.

Turning to `C1C[O][Ge]2([O]1)[O]CC[O]2`, the growth inhibition is -24.9% in test [1]; -4.95% in test [2]; -16.2% in test [3]; 17.1% in test [4]; -13.2% in test [5]; -5.95% in test [6].

Regarding `N=C1C=C/[N+](=C\C=CCO)C([O-])=N1`, the growth inhibition was -18.2% in test [1]; -20.6% in test [2]; -35.3% in test [3]; -2.55% in test [4]; -43.4% in test [5]; -3.2% in test [6].

As for `CC1(C)CC(=O)C(/C(=N/NC(=S)NN)C(=O)Nc2nc3ccc([N+](=O)[O-])cc3s2)C(=O)C1`, the growth inhibition was 35.8% in test [1]; 20.2% in test [2]; -15.2% in test [3]; -26.9% in test [4]; 1% in test [5]; 16.4% in test [6].

With `O=C(CN1CCOCC1)Nc1ccc(S(=O)(=O)c2ccc([N+](=O)[O-])cc2)cc1`, the growth inhibition in test [1] was 52.3%; in test [2] it was 15%; in test [3] it was 99.3% (active); in test [4], 98.3% (active); in test [5], 96.7% (active); in test [6], 26.1%.

On to `NC(=O)CCC(Nc1c2ccccc2nc2ccccc12)C(=O)O` (stereo unspecified), for which the growth inhibition in test [1] is 23.1%; in test [2] it was 3.85%; in test [3] it was 15.7%; in test [4], 28.6%; in test [5] it was 1.4%; in test [6], 48.2%.

For the molecule `O=C(NNCCO)C(O)C(O)C(O)C(O)CO` (stereo unspecified), the growth inhibition in test [1] is -31.4%; in test [2], 7.15%; in test [3], 2.95%; in test [4] it was 5.25%; in test [5] it was -4.7%; in test [6] it was 13.2%.

Turning to `O=c1c(O)c(-c2ccccc2)oc2cc(O)cc(O)c12`, the growth inhibition in test [1] was 24.5%; in test [2], 4.4%; in test [3] it was 40.9%; in test [4], 25.8%; in test [5], 27.4%; in test [6], 28.7%.

Take `CCOC(=O)NC(C)(C)CN(CCO)C(=O)OCC`: the growth inhibition in test [1] was -5.9%; in test [2], -3.4%; in test [3] it was 1.4%; in test [4], -4.9%; in test [5], -21.9%; in test [6], -8.7%.

With `CC1=C(c2cc(C(=O)Nc3ccc(Cl)cc3)nc(=S)[nH]2)Sc2ccccc2N1`, the growth inhibition is -30.9% in test [1]; -15.2% in test [2]; -46% in test [3]; -1.45% in test [4]; -5.65% in test [5]; -35.4% in test [6].

For `COC(=O)c1sc(C(=O)OC)c2c1CSC2`, the growth inhibition in test [1] was -6%; in test [2], 5.35%; in test [3], -18.4%; in test [4] it was 2.55%; in test [5] it was -8%; in test [6] it was 13.2%.

`N#CC1C2CCC(C2)C1CCCN` (stereo unspecified): the growth inhibition in test [1] was 18.4%; in test [2], -8.75%; in test [3], 6.55%; in test [4] it was -81.9%; in test [5], -8.05%; in test [6] it was -13.8%.

Consider `CCOC(=O)NC(Nc1ccc([N+](=O)[O-])cc1)(C(F)(F)F)C(F)(F)F`, for which the growth inhibition is 45.4% in test [1]; 40.2% in test [2]; 22.8% in test [3]; 32.1% in test [4]; 42% in test [5]; 59.1% in test [6].

With `CCN1CCCCC(=N\O)/C(=N/O)CCCC1`, the growth inhibition in test [1] is -12.8%; in test [2] it was -12.2%; in test [3], -20.1%; in test [4], -4.2%; in test [5], -51.6%; in test [6] it was -11.8%.

Turning to `COCCCNC(=O)CC(=O)NCCCOC`, the growth inhibition in test [1] is 13.4%; in test [2], -2.3%; in test [3] it was 24.8%; in test [4] it was 6.55%; in test [5], 5%; in test [6], 29.4%.

Turning to `CC12CCC(Cl)(CC1O)C2(C)C` (stereo unspecified), the growth inhibition in test [1] was 1.9%; in test [2], 11.6%; in test [3], 1.15%; in test [4], 2.05%; in test [5], -6.9%; in test [6] it was -1.05%.

Consider `CCOC1(c2ccccc2)OC(=O)c2ccccc21` (stereo unspecified), for which the growth inhibition in test [1] was 18.9%; in test [2], 3.15%; in test [3], 9.8%; in test [4], 16.7%; in test [5] it was 2.4%; in test [6], 11.7%.

Consider `Cc1ccc(OS(=O)Nc2cccc(N)c2)cc1` (stereo unspecified), for which the growth inhibition is -5.35% in test [1]; -12.1% in test [2]; -13.9% in test [3]; -22.1% in test [4]; -8.4% in test [5]; -10.3% in test [6].

Take `COc1ccc2c(c1)OC[C@@H]1c3cc(NC(=O)c4ccccc4)c(OC)cc3N(S(=O)(=O)c3ccccc3)[C@H]21`: the growth inhibition is -22.8% in test [1]; -6.4% in test [2]; -18.1% in test [3]; -3.3% in test [4]; 2.25% in test [5]; -2.25% in test [6].

Turning to `O=C1CS(=O)(=O)CN1c1ccc(Cl)c(Cl)c1`, the growth inhibition was -17.4% in test [1]; -3.35% in test [2]; -7.65% in test [3]; 6% in test [4]; 7% in test [5]; 3.6% in test [6].

`CC(O)C1CC1` (stereo unspecified): the growth inhibition in test [1] was -17%; in test [2], -40.8%; in test [3], 9.3%; in test [4] it was 1.65%; in test [5] it was -2.2%; in test [6] it was -5.7%.
